# TRPML1 ag = human mucolipin-1 channel agonism | TRPML1-expressing cells, Ca2+ dye fluorescence, FDSS | activation, % (no concentration beside the values) | 0.12% of 410,000 active | AID 624414; in the data active = activation above about 50%; inconclusive = mostly about 30% to 49%; note: 0% is about no effect
#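 TRPML1-DL cells, Tet-induced overnight (~16 h, 37 degrees C), loaded 45-90 min at room temperature with Ca8 no-wash calcium dye plus quencher. FDSS fluorescence: 10 s baseline, compound pin-transfer, 110 s agonist read, then EC80 54-4 (4uM final) and 110 s antagonist read.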
# hERG WT inh = inhibitors of human wildtype KCNH2 potassium channel | Q12809 | U2OS, BacMam KCNH2, thallium flux FluxOr; active compounds read low | activity change, % at 1.84 µM | 0.37% of 340,000 active | AID 720551;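 active = maximum activity change below -70%; inconclusive = maximum activity change between -70% and -50%; inactive = maximum activity change above -50%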; note: % is set by controls: 0 for no effect and ±100 for the full control effect
#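 U2OS cells transduced with wild-type KCNH2 virus are loaded with FluxOr dye for 45 min, and thallium flux is measured in kinetic reads before and after stimulation buffer. Rate constants are normalized to DMSO controls.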
# TRHR PAM = TRH receptor (human) allosteric enhancement; AID 493056; enhancement, % at 2 µM; TRHR cells, fluo-8 calcium fluorescence, EC20 TRH enhancement; 0.66% of 360,000 active; in the data active = enhancement above about 30%; note: 0% is about no effect
# Target sequence (P34981 whole entry, looked up): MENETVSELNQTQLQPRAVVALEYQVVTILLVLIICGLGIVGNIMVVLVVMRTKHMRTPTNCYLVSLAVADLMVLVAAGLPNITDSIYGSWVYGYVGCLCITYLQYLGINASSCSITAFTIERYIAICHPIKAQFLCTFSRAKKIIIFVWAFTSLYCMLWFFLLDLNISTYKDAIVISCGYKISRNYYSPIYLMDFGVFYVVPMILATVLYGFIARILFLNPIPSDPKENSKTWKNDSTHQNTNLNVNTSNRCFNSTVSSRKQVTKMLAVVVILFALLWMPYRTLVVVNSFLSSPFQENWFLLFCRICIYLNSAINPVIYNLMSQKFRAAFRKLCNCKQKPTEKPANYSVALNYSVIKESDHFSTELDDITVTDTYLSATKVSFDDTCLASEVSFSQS
#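 Enhancer read-out: after compound pinning and an initial kinetic agonist-mode read, an EC20 of TRH (10 nM final) was injected and fluo-8 calcium signal (Ex 480/Em 530) followed at 1 s/cycle for 100 cycles in TRHR-expressing cells.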
# TRHR agonist = agonists of human TRH receptor. P34981. TRHR cells, calcium flux fluo-8, FDSS agonist mode. activation, % at 2 µM. 0.18% of 360,000 active. AID 493084; in the data active = activation above about 30%; note: 0% is about no effect
#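 Fluo-8-loaded TRHR cells; 10 s baseline, compound added, kinetic Ca2+ fluorescence read 1/s, agonist mode.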
# KCNH2 3.1 block = blocks the human KCNH2 3.1 channel isoform | U2OS KCNH2 3.1, thallium flux FluxOr; active compounds read low | activity change, % (tested at about 1.8 µM) | 0.95% of 340,000 active;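 active = maximum activity change below -70%; inconclusive = maximum activity change from -70% to -50%; inactive = maximum activity change above -50%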;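 note: thallium influx rate constant from kinetic fluorescence after stimulation buffer; % is set by controls: 0 for no effect and ±100 for the full control effect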
#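 Kinetic fluorescence (2 min after stimulation buffer) measures Tl+ influx through KCNH2 3.1 expressed by viral transduction in U2OS cells; the rate constant is normalized against DMSO controls serving as positive and negative references.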
# TRPML1 blocker = human mucolipin-1 channel inhibition | Q9GZU1 | TRPML1-inducible cells, Ca2+ dye fluorescence, FDSS; active compounds read low; inhibition of EC80 agonist-evoked calcium signal | activity change, negative = inhibition, % (test concentration not listed) | 0.02% of 390,000 active; in the data active = activity change below about -50%; inconclusive = between about -30% and that limit;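 note: stimulus is agonist 54-4 at its EC80 concentration; % is set by controls: 0 for no effect and ±100 for the full control effect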
#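 Tet-induced TRPML1-DL cells loaded with Ca8 no-wash calcium dye were read kinetically on FDSS. Compound addition was followed by EC80 agonist 54-4 (4 uM final); inhibition was read over 110 s.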
# An asterisk follows results filed as active; ? = inconclusive; . = no result shown; ! = not confirmed by another sample. Most compounds without a hit are left out; they make up all but 1.7% or so of the library.
SMILES,TRPML1 ag,hERG WT inh,TRHR PAM,TRHR agonist,KCNH2 3.1 block,TRPML1 blocker
N#Cc1ccc(OCC(O)CN2CCC(C(O)(c3ccccc3)c3ccccc3)CC2)cc1 (centres undefined),3,-144*,0,2,-120*,-10
CCOC(=O)C1(CCc2ccccc2)CCN(C2Cc3ccccc3C2)CC1,-1,?,-7,2,-79*,4
S=c1[nH]nc(-c2n[nH]c3c2CCC3)n1/N=C/C=C/c1ccco1,-1,-6,39*,-1,7,0
C=C1CCN(C(C(=O)O)C(C)C)S(=O)(=O)c2ccccc21 (centres undefined),1,.,.,.,.,-17
COc1cc(C)c(CN2CCC(Cc3ccccc3)CC2)cc1C,1,36,5,1,-28,-3
Cc1cccc(Nc2nc(N)nc(CN3CCN(c4ccccc4)CC3)n2)c1,-1,20,4,0,?,13
Cc1ccc2c(CC(=O)Nc3ccc(F)c(S(=O)(=O)N4CCOCC4)c3)coc2c1,-1,-5,1,0,21,52
COc1cccc(NC(=O)NCCCN2CCN(c3ccc(F)cc3)CC2)c1,0,-38,8,0,-82*,-9
S=c1[nH]nc(-c2ccc(Cl)cc2)n1Cc1ccccc1,4,-306*,-1,-1,4,-16
Cc1[nH]c2ccccc2c1C(=O)C(C)OC(=O)c1ccc(Cl)nc1 (centres undefined),-1,-2,10,1,-33,5
O=C(COC(=O)/C=C/c1ccc([N+](=O)[O-])cc1)NCc1ccccc1,0,1,1,0,-8,20
Cc1ccc(C(=O)CSc2nc(-c3ccccc3)cc(=O)[nH]2)cc1,0,-91*,-4,-1,0,-5
O=C([C@@H]1CC=C[C@@H]2CCN(C3CC3)C(=O)[C@@H]21)N1CCOCC1,0,.,.,.,.,.
O=C(NCCc1nc2ccccc2[nH]1)/C(=C/c1ccco1)NC(=O)c1ccccc1Br,2,-6,-14,0,-23,3
O=C(Cc1ccc(Br)cc1)NCc1ccccc1,-1,-300*,0,-1,1,-4
COc1ccc(CNCCC(c2ccccc2)c2ccc3c(c2)OCO3)cc1 (centres undefined),0,-24,-1,3,-81*,-18
O=C(COC(=O)/C=C/c1ccc([N+](=O)[O-])cc1)NC(c1ccccc1)c1ccccc1,1,-133*,3,-1,-11,-2
O=C(Nc1ccccc1F)c1ccc(O)c2ncccc12,.,.,-7,0,.,.
COc1ccc(C2=NOC(Cn3nc(C(=O)NCc4cccc(C(F)(F)F)c4)cc3-c3ccccc3)C2)cc1 (centres undefined),4,5,2,1,-74*,-7
CC(=O)c1ccc(N2CCN(C(=O)Cc3ccccc3)CC2)c(F)c1,-1,-5,-6,2,1,14
COc1cccc(/C=N/N2CCN(c3ccccc3OC)CC2)c1,0,-25,4,-1,-120*,-3
CCN(CC)S(=O)(=O)c1ccc(N2CCCCC2)c(NC(=O)/C(C#N)=C/c2ccc(OC)cc2)c1,0,-6,2,0,-7,3
COCCNC(=O)CN(C(=O)CCC(=O)Nc1ccccn1)c1ccc(F)cc1,-1,11,33*,0,3,13
C=CCN(c1ccccc1)S(=O)(=O)c1cccc(C(=O)NCc2ccco2)c1,3,-241*,.,.,-173*,80
CCN(CCCC(=O)c1ccc(F)cc1)CCc1ccccc1,0,?,3,1,-90*,-6
SMILES,TRPML1 ag,hERG WT inh,TRHR PAM,TRHR agonist,KCNH2 3.1 block,TRPML1 blocker
O=C(Nc1cccc([N+](=O)[O-])c1)N1CCN(c2ccccc2)CC1,-1,-5,-6,1,0,13
COc1cc(OC)cc(C(=O)Nc2ccc(-c3nc4ccccc4o3)cc2)c1,1,-44,2,1,-112*,-1
CC(NC(=O)C(=O)N1CCOCC1)C(c1cccs1)N1CCN(c2ccccc2F)CC1 (centres undefined),0,1,2,0,-122*,-9
COc1ccc(N2CCN(c3ncnc4c3cnn4-c3ccc(F)cc3)CC2)cc1,-1,.,-1,0,.,-12
O=C(c1ccc(-c2cccc([N+](=O)[O-])c2)o1)N1CCN(c2ccc([N+](=O)[O-])cc2)CC1,1,-111*,-1,0,-116*,29
CC1=NN(c2ccc([N+](=O)[O-])cc2)C(=O)/C1=C\N(C)C,1,20,-1,0,17,6
Cc1c(F)cccc1NC(=O)CSCC(=O)Nc1ccccc1,1,2,-1,0,-9,-55*
CCN1C(=O)c2cccc3c(S(=O)(=O)NCc4ccccc4)ccc1c23,1,-9,-4,-1,-9,-16
CCn1c(C(=O)N2CCCC(C(=O)N3CCN(c4cc(C)ccc4C)CC3)C2)cc2sccc21 (centres undefined),65*,.,-1,0,.,-11
CCCc1ccc(OCC(O)CN2CCN(c3ccccn3)CC2)cc1 (centres undefined),0,1,20,0,-77*,-3
CCCCCCCCCCOC(=O)Cn1c(COc2ccc(OC)cc2)[n+](C)c2ccccc21,0,-116*!,3,4,-93*!,-10
Cc1ccc(C)c(N2CC(C(=O)OCC(=O)Nc3cc(C)on3)CC2=O)c1 (centres undefined),0,1,3,0,17,-5
COCCn1c(SCC(=O)Nc2ccc(Cl)c(S(=O)(=O)N(C)C)c2)nc2ccccc21,3,-118*,-8,0,4,7
COc1ccc(S(=O)(=O)N(C)C[C@H]2Oc3ccc(NC(=O)c4ccncc4)cc3C(=O)N([C@H](C)CO)C[C@@H]2C)cc1,-1,-2,.,.,9,-12
Nc1cc(OC(=O)c2cccs2)nn1S(=O)(=O)c1ccc(F)cc1,3,5,-12,-1,-212*,0
CCOC(=O)N1CCC(=NNS(=O)(=O)c2cccc([N+](=O)[O-])c2)CC1,0,-1,-15,1,-71*,6
CCCCCc1cc[n+](CC(=O)c2ccccc2)cc1,0,.,.,.,.,.
COc1ccccc1Nc1nc(N)nc(CN2CCN(Cc3ccc4c(c3)OCO4)CC2)n1,1,-49,1,0,-110*,20
O=C(CCCN1C(=O)/C(=C/c2ccccc2OC(F)F)SC1=S)Nc1cccnc1,1,-1,.,.,-6,-5
c1cncc(-c2nc(NCc3ccc4c(c3)OCO4)c3ccccc3n2)c1,1,2,32*,2,2,-3
Cc1ccc(C)c(OCCCN2CCNCC2)c1,0,6,4,0,-5,0
O=C(CN1C(=O)c2cccc3cccc1c23)NCc1ccc2c(c1)OCO2,1,10,-4,-1,-12,18

# High-throughput results (PubChem)
